# Key:
# Experiment in all cases: universal protein binding microarray (PBM); transcription factors of Arabidopsis thaliana; high values mean tight binding
# [1] = molecular target: T1, GST-ATAF1 NAC domain (Arabidopsis thaliana, UniProt Q39013 7-158); conditions: protein: recombinant; tags: GST; chain copies: 2; dsDNA, one strand shown
# T1 sequence: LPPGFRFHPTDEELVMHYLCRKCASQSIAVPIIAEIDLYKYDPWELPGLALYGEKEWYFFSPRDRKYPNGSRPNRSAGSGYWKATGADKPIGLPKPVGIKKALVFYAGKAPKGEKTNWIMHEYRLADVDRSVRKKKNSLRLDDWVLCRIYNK
# Summary of the method: (§1)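 GST-tagged proteins (NAC-domain, full-length or DNA-binding-domain) were induced in cells, with zinc acetate supplied for zinc-finger proteins, then purified on glutathione–Sepharose 4B. Each was tested in duplicate at 200 to 500 nM final on custom all-10-mer Agilent 4 × 180K arrays rendered double-stranded by primer extension. The binding value is the normalised enrichment score (E-score) across gapped and ungapped 8-mers.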
# [2] = molecular target: T2, GST-NAP(1-166) (Arabidopsis thaliana, UniProt O49255 1-166); conditions: protein: recombinant; tags: GST; chain copies: 2; dsDNA, one strand shown
# T2 sequence: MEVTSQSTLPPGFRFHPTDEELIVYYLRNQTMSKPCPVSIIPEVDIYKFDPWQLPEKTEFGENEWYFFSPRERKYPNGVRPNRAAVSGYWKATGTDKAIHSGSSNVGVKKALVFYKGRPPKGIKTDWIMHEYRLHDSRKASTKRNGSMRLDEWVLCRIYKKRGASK
# Summary of the method: as §1
# [3] = molecular target: T3, GST-VND7 NAC domain (Arabidopsis thaliana, UniProt Q9C8W9 9-158); conditions: protein: recombinant; tags: GST; chain copies: 2; dsDNA, one strand shown
# T3 sequence: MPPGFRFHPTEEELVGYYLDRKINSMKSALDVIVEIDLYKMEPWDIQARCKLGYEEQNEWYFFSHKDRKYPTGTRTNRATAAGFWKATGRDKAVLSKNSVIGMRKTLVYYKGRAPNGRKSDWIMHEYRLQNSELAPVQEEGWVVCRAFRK
# Summary of the method: as §1
# [4] = molecular target: GST-WRKY1(266-371) (Arabidopsis thaliana, UniProt Q9SI37 266-371); conditions: protein: recombinant; tags: GST; dsDNA, one strand shown
# Chain of GST-WRKY1(266-371) (Q9SI37 266-371): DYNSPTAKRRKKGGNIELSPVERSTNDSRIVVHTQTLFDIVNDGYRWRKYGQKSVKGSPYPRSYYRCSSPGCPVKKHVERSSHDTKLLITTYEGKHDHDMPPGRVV
# Summary of the method: as §1
# [5] = molecular target: GST-NTL6(1-168) (Arabidopsis thaliana, UniProt Q9SCK6 1-168); conditions: protein: recombinant; tags: GST; chain copies: 2; dsDNA, one strand shown
# Chain of GST-NTL6(1-168) (Q9SCK6 1-168): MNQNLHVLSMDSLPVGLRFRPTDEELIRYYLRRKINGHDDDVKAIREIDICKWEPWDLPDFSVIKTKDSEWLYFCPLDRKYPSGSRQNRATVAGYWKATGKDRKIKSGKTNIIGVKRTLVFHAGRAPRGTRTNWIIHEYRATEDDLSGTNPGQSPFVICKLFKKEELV
# Summary of the method: as §1
# [6] = molecular target: T4, GST-ANAC019 NAC domain (Arabidopsis thaliana, UniProt Q9C932 14-162); conditions: protein: recombinant; tags: GST; chain copies: 2; dsDNA, one strand shown
# T4 sequence: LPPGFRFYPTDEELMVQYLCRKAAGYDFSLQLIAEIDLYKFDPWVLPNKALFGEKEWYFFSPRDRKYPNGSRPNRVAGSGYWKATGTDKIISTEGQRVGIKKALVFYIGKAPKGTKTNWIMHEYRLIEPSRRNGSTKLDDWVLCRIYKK
# Summary of the method: as §1
# [7] = molecular target: T5, GST-NTL8 NAC domain (Arabidopsis thaliana, UniProt Q9XIN7 14-156); conditions: protein: recombinant; tags: GST; chain copies: 2; dsDNA, one strand shown
# T5 sequence: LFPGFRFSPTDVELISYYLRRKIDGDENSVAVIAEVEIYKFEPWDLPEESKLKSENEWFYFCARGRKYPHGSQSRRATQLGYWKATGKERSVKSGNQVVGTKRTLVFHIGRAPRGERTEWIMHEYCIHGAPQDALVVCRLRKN
# Summary of the method: as §1
# [8] = molecular target: T6, GST-VND3 NAC domain (Arabidopsis thaliana, UniProt Q9FH59 12-162); conditions: protein: recombinant; tags: GST; chain copies: 2; dsDNA, one strand shown
# T6 sequence: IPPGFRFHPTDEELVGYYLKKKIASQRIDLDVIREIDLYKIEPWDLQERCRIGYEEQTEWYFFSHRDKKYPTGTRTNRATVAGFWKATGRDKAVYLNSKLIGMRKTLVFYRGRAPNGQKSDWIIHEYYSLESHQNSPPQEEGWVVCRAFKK
# Summary of the method: as §1
# [9] = molecular target: T7, GST-ANAC055(1-171) (Arabidopsis thaliana, UniProt Q9LDY8 1-171); conditions: protein: recombinant; tags: GST; chain copies: 2; dsDNA, one strand shown
# T7 sequence: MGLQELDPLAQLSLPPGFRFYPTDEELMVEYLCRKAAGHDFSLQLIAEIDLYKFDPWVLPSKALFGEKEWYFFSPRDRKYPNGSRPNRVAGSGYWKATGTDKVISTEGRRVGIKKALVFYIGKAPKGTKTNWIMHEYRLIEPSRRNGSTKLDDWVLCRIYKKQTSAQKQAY
# Summary of the method: as §1
# [10] = molecular target: T8, GST-ANAC092(1-176) (Arabidopsis thaliana, UniProt Q9FKA0 1-176); conditions: protein: recombinant; tags: GST; chain copies: 2; dsDNA, one strand shown
# T8 sequence: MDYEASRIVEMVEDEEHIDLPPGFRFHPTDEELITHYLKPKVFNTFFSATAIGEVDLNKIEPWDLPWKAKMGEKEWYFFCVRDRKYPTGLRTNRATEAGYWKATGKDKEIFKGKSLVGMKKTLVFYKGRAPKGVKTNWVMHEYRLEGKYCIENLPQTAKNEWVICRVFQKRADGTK
# Summary of the method: as §1
# [11] = molecular target: T9, GST-ANAC092(1-285) full length (Arabidopsis thaliana, UniProt Q9FKA0 1-285); conditions: protein: recombinant; tags: GST; chain copies: 2; dsDNA, one strand shown
# T9 sequence: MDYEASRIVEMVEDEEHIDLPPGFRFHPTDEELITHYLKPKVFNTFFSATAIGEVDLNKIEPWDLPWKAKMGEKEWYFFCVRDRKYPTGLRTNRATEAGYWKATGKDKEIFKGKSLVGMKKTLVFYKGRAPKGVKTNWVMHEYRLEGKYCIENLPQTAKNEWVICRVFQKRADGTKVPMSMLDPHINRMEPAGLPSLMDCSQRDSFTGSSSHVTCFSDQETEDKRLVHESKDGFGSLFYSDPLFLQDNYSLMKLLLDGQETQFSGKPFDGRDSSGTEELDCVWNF
# Summary of the method: as §1
# [12] = molecular target: T10, GST-NST2(1-184) (Arabidopsis thaliana, UniProt Q9M274 1-184); conditions: protein: recombinant; tags: GST; chain copies: 2; dsDNA, one strand shown
# T10 sequence: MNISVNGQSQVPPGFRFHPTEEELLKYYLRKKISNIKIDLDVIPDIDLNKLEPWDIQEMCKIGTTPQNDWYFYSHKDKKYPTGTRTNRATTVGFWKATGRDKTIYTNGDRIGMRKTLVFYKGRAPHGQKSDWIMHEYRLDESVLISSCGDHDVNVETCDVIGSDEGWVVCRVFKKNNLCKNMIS
# Summary of the method: as §1
sequence,measurement,setting,value
AGTCAAAT,binding signal,[1],0.213 E-score
same,binding signal,[2],0.113 E-score
same,binding signal,[3],0.152 E-score
same,binding signal,[4],0.476 E-score
GAAGTCAA,binding signal,[5],0.104 E-score
same,binding signal,[6],0.0675 E-score
same,binding signal,[1],0.0967 E-score
same,binding signal,[7],0.0673 E-score
same,binding signal,[3],0.0707 E-score
same,binding signal,[4],0.482 E-score
GGTCATAC,binding signal,[2],0.108 E-score
same,binding signal,[8],0.115 E-score
same,binding signal,[4],0.421 E-score
ATTAGTCA,binding signal,[9],0.0956 E-score
same,binding signal,[1],0.109 E-score
same,binding signal,[8],0.135 E-score
same,binding signal,[4],0.404 E-score
AGGTCAGC,binding signal,[3],0.078 E-score
same,binding signal,[4],0.451 E-score
TAGTCAGA,binding signal,[1],0.0564 E-score
same,binding signal,[8],0.065 E-score
same,binding signal,[4],0.428 E-score
AGTCAAAG,binding signal,[7],0.0881 E-score
same,binding signal,[3],0.0935 E-score
same,binding signal,[4],0.486 E-score
AGGGTAAT,binding signal,[10],0.113 E-score
same,binding signal,[5],0.143 E-score
same,binding signal,[6],0.116 E-score
same,binding signal,[9],0.17 E-score
same,binding signal,[1],0.114 E-score
same,binding signal,[11],0.108 E-score
same,binding signal,[12],0.0716 E-score
same,binding signal,[7],0.441 E-score
same,binding signal,[8],0.121 E-score
AATTGACC,binding signal,[9],0.0684 E-score
same,binding signal,[1],0.176 E-score
same,binding signal,[12],0.0795 E-score
same,binding signal,[7],0.0822 E-score
same,binding signal,[8],0.115 E-score
same,binding signal,[4],0.47 E-score
GGAGTCAA,binding signal,[4],0.476 E-score
GACCGGAA,binding signal,[10],0.0538 E-score
same,binding signal,[6],0.213 E-score
same,binding signal,[9],0.0745 E-score
same,binding signal,[7],0.0847 E-score
same,binding signal,[3],0.0568 E-score
same,binding signal,[4],0.404 E-score
AGGGAAAT,binding signal,[10],0.137 E-score
same,binding signal,[5],0.0669 E-score
same,binding signal,[6],0.0765 E-score
same,binding signal,[1],0.112 E-score
same,binding signal,[11],0.106 E-score
same,binding signal,[12],0.0566 E-score
same,binding signal,[7],0.406 E-score
same,binding signal,[8],0.0592 E-score
TTAGTCAA,binding signal,[6],0.12 E-score
same,binding signal,[1],0.107 E-score
same,binding signal,[11],0.0778 E-score
same,binding signal,[8],0.11 E-score
same,binding signal,[4],0.481 E-score
AGTCTTTG,binding signal,[10],0.0553 E-score
same,binding signal,[5],0.0583 E-score
same,binding signal,[6],0.0679 E-score
same,binding signal,[9],0.0944 E-score
same,binding signal,[3],0.125 E-score
same,binding signal,[4],0.424 E-score
TAGTCAAA,binding signal,[9],0.136 E-score
same,binding signal,[1],0.272 E-score
same,binding signal,[8],0.105 E-score
same,binding signal,[4],0.477 E-score
ATAAGTCA,binding signal,[5],0.161 E-score
same,binding signal,[11],0.101 E-score
same,binding signal,[8],0.105 E-score
same,binding signal,[4],0.443 E-score
CCGTTGAC,binding signal,[6],0.157 E-score
same,binding signal,[11],0.0578 E-score
same,binding signal,[2],0.126 E-score
same,binding signal,[4],0.49 E-score
CTGACCAC,binding signal,[6],0.0574 E-score
same,binding signal,[4],0.41 E-score
GACCAAGA,binding signal,[6],0.0567 E-score
same,binding signal,[4],0.403 E-score
GGTCAAGA,binding signal,[6],0.09 E-score
same,binding signal,[11],0.0594 E-score
same,binding signal,[12],0.08 E-score
same,binding signal,[4],0.477 E-score
GCTGACCA,binding signal,[6],0.0761 E-score
same,binding signal,[4],0.462 E-score
GACTTGAC,binding signal,[9],0.11 E-score
same,binding signal,[1],0.199 E-score
same,binding signal,[11],0.0614 E-score
same,binding signal,[7],0.0707 E-score
same,binding signal,[4],0.458 E-score
GTAGGTCA,binding signal,[6],0.129 E-score
same,binding signal,[7],0.0647 E-score
same,binding signal,[4],0.416 E-score
GGAAGTCA,binding signal,[5],0.132 E-score
same,binding signal,[6],0.0521 E-score
same,binding signal,[11],0.0837 E-score
same,binding signal,[7],0.0895 E-score
same,binding signal,[4],0.429 E-score

# — article PMC4081100, “A DNA-binding-site landscape and regulatory network analysis for NAC transcription factors in Arabidopsis thaliana”
